In PubChem BioAssay (NCI):
About 79,000 compounds went through this panel and 15% of them were active in at least one assay; those are over-represented in the sample as a whole. No stated cut-off is given here; in the data, active means growth inhibition above about 70%; inactive means the rest.

How the values were obtained:
[1] = NCI Yeast Anticancer Drug Screen. Data for the rad50 strain (AID 155);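 further: 0% = growth of vehicle-only cultures of the same strain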; conditions: S. cerevisiae rad50 strain growth inhibition; at 50.0 µM; stronger effect = higher value
Method in brief: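 Yeast carrying a defined DNA repair defect were exposed to test compounds, and growth was compared with vehicle-treated controls to give percent inhibition.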

[2] = NCI Yeast Anticancer Drug Screen. Data for the mec2-1 strain (AID 157); conditions: S. cerevisiae mec2-1 strain, at 50.0 µM, stronger effect = higher value
Method in brief: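 Each compound was tested on mec2-1 yeast, a strain altered in DNA damage repair or cell cycle control. Growth inhibition is reported relative to vehicle.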

[3] = NCI Yeast Anticancer Drug Screen. Data for the sgs1 mgt1 strain (AID 161);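 further: 0% = growth of cultures given vehicle only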; conditions: S. cerevisiae sgs1 mgt1 strain, at 50.0 µM, stronger effect = higher value
Method in brief: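 Mutant yeast exposed to compound; growth scored against vehicle-only wells.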

[4] = NCI Yeast Anticancer Drug Screen. Data for the cln2 rad14 strain (AID 165);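 further: 0% = growth equal to vehicle treated cultures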; conditions: S. cerevisiae cln2 rad14 strain, at 50.0 µM, stronger effect = higher value
Method in brief: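 Test compounds were added to cln2 rad14 yeast cultures; inhibition of growth was then determined by comparison with vehicle treatment.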

[5] = NCI Yeast Anticancer Drug Screen. Data for the bub3 strain (AID 167); conditions: S. cerevisiae bub3 mutant strain, at 50.0 µM, stronger effect = higher value
Method in brief: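 Compounds were applied to a genetically altered yeast strain carrying a cell-cycle control defect. Growth inhibition was scored against vehicle-treated controls.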

[6] = NCI Yeast Anticancer Drug Screen. Data for the mlh1 rad18 strain (AID 175); conditions: S. cerevisiae mlh1 rad18 strain growth inhibition; at 50.0 µM; stronger effect = higher value
Method in brief: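 Inhibition values reflect reduced growth of mutant yeast versus vehicle-treated controls following compound exposure; the mutations affect DNA damage repair.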

Measured: growth inhibition

CSCCC(NCc1c(O)ccc2c(C)cc(=O)oc12)C(=O)O (stereo not drawn)
inactive: [1] 16.5% | [2] 0.85% | [3] 14% | [4] 25.9% | [5] -1.05% | [6] 26.7%

O=C(Cc1nc2ccc(Cl)cc2[nH]c1=O)c1ccncc1
inactive: [1] -2.8% | [2] -11.6% | [3] -3.55% | [4] 8.1% | [5] -24.1% | [6] 20.8%

CCCC(C)CCCC(=O)c1ccc2cc(OC)ccc2c1 (stereo not drawn)
inactive: [1] -34.2% | [2] -16.8% | [3] -14.5% | [4] -33.3% | [5] -2% | [6] -29.9%
